From the supplement of paper PMC11060735
Where “and” joins values, the source holds several entries; their conditions need not be identical. Equal values may be shown once. Where a name gives a salt, the structure may show the parent alone. Screen size: about 1,800 compounds; about 50 (3%) showed activity. The sample holds actives, similar compounds and a random draw of the others, so the mix is not that of the screen. A number with no mark means an inactive call.

Test system: mouse p16Ink4a+/- lung fibroblasts (INKBRITE, bleomycin-injured)
Assay: percentage of GFP+ (p16Ink4a+) fibroblasts among all cells in well; higher = less depletion of p16Ink4a+ cells, active = 20 or less
Conditions: 1 µM; 3 days

Compound	percentage of GFP+
CN(C)c1ccc(C(=O)NCCCCCCC(=O)NO)cc1	30.4%
O=C1c2c(O)cccc2[C@H]([C@@H]2O[C@H](CO)[C@@H](O)[C@H](O)[C@H]2O)c2cc(CO)cc(O)c21 [Aloin]	20.8%
CN[C@@H](C)C(=O)N[C@H](C(=O)N1CCC[C@H]1C(=O)Nc1snnc1-c1ccccc1)C1CCCCC1	21.9%
CCN1/C(=C/C(C)=O)Sc2ccc(OC)cc21	50.3%
CCCCc1nc2cc(/C=C/C(=O)NO)ccc2n1CCN(CC)CC [Pracinostat]	24.8%
CC(C)c1ccccc1Cc1cc(C(=O)Nc2ccc(S(=O)(=O)c3ccccc3C(C)(C)C)cc2)c(O)c(O)c1O	16.4% (active)
Nc1ccn([C@@H]2O[C@H](CO)[C@@H](O)[C@@H]2O)c(=O)n1 [Cytarabine]	26.8%
CN1CCN(CCOc2cc(OC3CCOCC3)c3c(Nc4c(Cl)ccc5c4OCO5)ncnc3c2)CC1 [Saracatinib]	46.2%
Cn1c(=O)c2c(ncn2CC2OCCO2)n(C)c1=O [Doxofylline]	41%
Cn1c(=O)c2nc[nH]c2n(C)c1=O [Aminophylline, Theophylline]	44.7%
CCc1c(Cl)c(O)c(Cl)c(O)c1C(=O)O[C@H]1[C@H](O)[C@H](OC)[C@H](OC/C2=C\C=C\C[C@H](O)/C(C)=C\[C@H](CC)[C@@H](O[C@@H]3OC(C)(C)[C@@H](OC(=O)C(C)C)[C@H](O)[C@@H]3O)/C(C)=C\C(C)=C/C[C@@H]([C@@H](C)O)OC2=O)O[C@@H]1C [Fidaxomicin]	50.9%
OCC(O)CN1CCN(c2ccccc2)CC1 (centres undefined) [Dropropizine]	51.5%
CC(=O)NC[C@H]1CN(c2ccc(N3CCOCC3)c(F)c2)C(=O)O1 [Linezolid]	52.5%
COc1ccc([C@@H]2CC(=O)c3c(O)cc(O)cc3O2)cc1O [Hesperetin]	47.8%
Cc1ccc([N+](=O)[O-])cc1S(=O)(=O)N(C)/N=C/c1cnc2ccc(Br)cn12	3.79% (active)
Cc1cc(C)c(CNC(=O)c2cc(-c3ccc(CN4CCOCC4)cc3)cc3c2cnn3C2CCCC2)c(O)n1	49.7%
CC(C)(C)c1ccc(C(=O)CCCN2CCC(OC(c3ccccc3)c3ccccc3)CC2)cc1 [Ebastine]	56.5%
COc1cc2nc(N3CCN(C(=O)C4COc5ccccc5O4)CC3)nc(N)c2cc1OC (centres undefined) [Doxazosin]	44.1%
CC(C)C[C@@H](C=O)NC(=O)[C@H](CC(C)C)NC(=O)[C@H](CC(C)C)NC(=O)OCc1ccccc1	7.69% (active)
C[C@H](Cn1cnc2c(N)ncnc21)OCP(=O)(O)O [Tenofovir]	36.4%
COC(=O)C1=C(C)N=C(C)/C(=C(/O)OC)C1c1ccccc1[N+](=O)[O-] (centres undefined) [Nifedipine]	34.3%
COc1ccc(CNC(=O)Nc2ncc([N+](=O)[O-])s2)cc1 [N-(4-Methoxybenzyl)-N'-(5-Nitro-1,3-Thiazol-2-Yl)Urea]	43.1%
Clc1ccc(C2(c3ccc(-c4cn[nH]c4)cc3)CCNCC2)cc1	43.8%
CC(C)[C@H](C(=O)Nc1ccc(C(=O)NO)cc1)c1ccccc1	9.62% (active)
O=C(O)c1ccc2c(c1)nc(Nc1cccc(Cl)c1)c1ccncc12 [Silmitasertib]	43.8%

Compound	percentage of GFP+
C/C(=N\NC(=S)N1CCC1)c1ccccn1	6.13% (active)
Cc1cc(C2CCCCC2)n(O)c(=O)c1 [Ciclopirox]	29.6% and 35.5%
Cc1ccc(C(=O)Nc2ccc(CN3CCN(C)CC3)c(C(F)(F)F)c2)cc1C#Cc1cnc2cccnn12 [Ponatinib]	31.2%
CCN(CC)CCCC(C)Nc1c2ccc(Cl)cc2nc2ccc(OC)cc12 (centres undefined) [Quinacrine]	46.6%
CS(=O)(=O)N1CCN(Cc2cc3nc(-c4cccc5[nH]ncc45)nc(N4CCOCC4)c3s2)CC1	36.8%
Cn1c(=O)c(F)c(Nc2ccc(I)cc2F)c2c(=O)n(C[C@@H](O)CO)cnc21	28.4%
COC[C@H](NC(=O)c1cnc(C)s1)C(=O)N[C@@H](COC)C(=O)N[C@@H](Cc1ccccc1)C(=O)C1(C)CO1 (some centres undefined) [Oprozomib]	5.21% (active)
CC[C@H](C)[C@H]1O[C@]2(CC[C@@H]1C)C[C@@H]1C[C@@H](C/C=C(\C)[C@@H](O[C@H]3C[C@H](OC)[C@@H](O[C@H]4C[C@H](OC)[C@@H](O)[C@H](C)O4)[C@H](C)O3)[C@@H](C)/C=C/C=C3\CO[C@@H]4[C@H](O)C(C)=C[C@@H](C(=O)O1)[C@]34O)O2 [Ivermectin]	37.9%
C#Cc1cccc(Nc2ncnc3cc(OCCOC)c(OCCO)cc23)c1	54.2%
COc1ccc2cccc(CCNC(C)=O)c2c1 [Agomelatine]	39.1%
O=C(O)c1ccccc1 [Benzoic Acid]	44.8%
N#CC1(c2ccc(NC(=O)c3cccnc3NCc3ccncc3)cc2)CCCC1 [Apatinib]	28%
CC(=O)C1=C(O)C=C2Oc3c(C(C)=O)c(O)c(C)c(O)c3[C@]2(C)C1=O [(+)-Usniacin]	45.5%
COc1cc(C(=O)NS(=O)(=O)c2ccccc2C)ccc1Cc1cn(C)c2ccc(NC(=O)OC3CCCC3)cc12 [Zafirlukast]	47.1%
CCC(=O)Nc1cccc(Oc2nc(Nc3ccc(N4CCN(C)CC4)cc3OC)ncc2Cl)c1	42.3%
CC(C)c1c(C(=O)Nc2ccccc2)c(-c2ccccc2)c(-c2ccc(F)cc2)n1CC[C@@H](O)C[C@@H](O)CC(=O)O [Atorvastatin]	41.6%
Nc1ccn([C@@H]2O[C@H](CO)[C@@H](O)C2(F)F)c(=O)n1 [Gemcitabine]	17.1% (active)
CCn1cc(C(=O)O)c(=O)c2cc(F)c(N3CCNC(C)C3)c(F)c21 (centres undefined) [Lomefloxacin]	44%
Cc1cccc(CC(=O)N2CCc3c2ccc(-c2cn(C)c4ncnc(N)c24)c3F)n1	45%
COc1ccc2[nH]c(S(=O)Cc3ncc(C)c(OC)c3C)nc2c1 (centres undefined) [Esomeprazole; Omeprazole]	43.4% and 32.8%
Nc1nccc(Oc2ccc(NC(=O)c3cncc(-c4ccc(F)cc4)c3O)cc2F)c1Cl	49.5%
O=C(Cc1ccc(-c2ccc(OCCN3CCOCC3)cc2)cn1)NCc1ccccc1	30.9%
CC(C)C[C@H](NC(=O)[C@H](Cc1ccccc1)NC(=O)c1cnccn1)B(O)O [Bortezomib]	5.29% (active)
CCCCCCCCCC(=O)N[C@@H](Cc1c[nH]c2ccccc12)C(=O)N[C@H](CC(N)=O)C(=O)N[C@@H](CC(=O)O)C(=O)N[C@@H]1C(=O)NCC(=O)N[C@H](CCCN)C(=O)N[C@@H](CC(=O)O)C(=O)N[C@@H](C)C(=O)N[C@@H](CC(=O)O)C(=O)NCC(=O)N[C@H](CO)C(=O)N[C@@H]([C@@H](C)CC(=O)O)C(=O)N[C@@H](CC(=O)c2ccccc2N)C(=O)O[C@@H]1C [Daptomycin]	37.2%
CC[C@]1(O)C[C@@H]2CN(CCc3c([nH]c4ccccc34)[C@@](C(=O)OC)(c3cc4c(cc3OC)N(C=O)[C@@H]3C45CCN4CC=C[C@](CC)([C@H]45)[C@@H](OC(C)=O)[C@]3(O)C(=O)OC)C2)C1 (some centres undefined) [Vincristine]	16.5% (active)

Compound	percentage of GFP+
CN(NC(=O)CC(=O)NN(C)C(=S)c1ccccc1)C(=S)c1ccccc1 [Elesclomol]	12% (active)
COc1cc(OC)c(/C=C/S(=O)(=O)Cc2ccc(OC)c(NCC(=O)O)c2)c(OC)c1 [Rigosertib]	27.9%
O=C(/C=C\n1cnc(-c2cc(C(F)(F)F)cc(C(F)(F)F)c2)n1)N1CC(F)(F)C1	24.1%
c1coc(CNc2ncnc3[nH]cnc23)c1 [Kinetin]	41.6%
CC(=O)O/N=C1/C(=O)N(Cc2cc(Cl)ccc2Cl)c2ccc(Cl)cc21	51.6%
CC(=O)SCC(Cc1ccccc1)C(=O)NCC(=O)OCc1ccccc1 (centres undefined) [Racecadotril]	45%
Nc1ccn([C@@H]2O[C@H](CO)[C@@H](O)[C@H]2O)c(=O)n1 [Cytidine]	48.9%
CN1CCc2c(c3ccccc3n2Cc2ccc(C(=O)NO)cc2)C1 [Tubastatin A HCl]	53.9% and 45%
Cc1cc(N2CCOCC2)ccc1Nc1nc(NC2CCCCC2)c2[nH]cnc2n1	33.6%
Cc1[nH]c2ccccc2c1CCNCc1ccc(/C=C/C(=O)NO)cc1 [Panobinostat]	2.9% (active)
COc1c(C)cnc(Cn2cnc3c(Cl)nc(N)nc32)c1C	7.81% (active)
O=C[C@H](O)[C@@H](O)[C@H](O)[C@H](O)CO [D-glucose]	42.5%
CC(C)(C)C(=O)OCOP(=O)(COCCn1cnc2c(N)ncnc21)OCOC(=O)C(C)(C)C [Adefovir Dipivoxil]	19.4% (active)
Cc1[nH]c2ccccc2c1CCNC(=O)c1cccs1 [N-[2-(2-methyl-1H-indol-3-yl)ethyl]thiophene-2-carboxamide]	39.3%
O=C(/C=C\n1cnc(-c2cc(C(F)(F)F)cc(C(F)(F)F)c2)n1)NNc1cnccn1 [Selinexor (KPT-330)]	14.7% (active)
O=C(O)CCNC(=O)c1ccccc1 [Betamipron]	46%
CCCc1cc(C)nc(O)c1CNC(=O)c1cc(-c2ccc(N3CCN(C(C)C)CC3)nc2)cc2c1cnn2C(C)C	39.6%
CCC[C@H](NC(=O)/C(C#N)=C/c1cccc(Br)n1)c1ccccc1 [Degrasyn]	13.1% (active)
N#CC[C@H](C1CCCC1)n1cc(-c2ncnc3[nH]ccc23)cn1 [Ruxolitinib]	44.6%
O=C(O)CCCc1c[nH]c2ccccc12 [3-Indolebutyric Acid]	48.2%
COc1ccc(-c2cc(=O)c3c(O)cc(O)cc3o2)cc1O [Diosmetin]	42.4%
OC(CC1c2ccccc2-c2cncn21)C1CCCCC1 (centres undefined)	43%
CCCCN(Cc1ccc(C(=O)NO)cc1)C(=O)Nc1ccccc1 [Nexturastat A]	47.5%
CC(=O)Nc1ccc(C(=O)Nc2ccccc2N)cc1 [Tacedinaline]	34.9%
